Results reported in PubChem BioAssay AID1347414 (National Center for Advancing Translational Sciences (NCATS), 2020).
Inconclusive results are not listed. The source made the active and inactive calls. The call rests on the fitted dose curve; in most records, active means well fitted inhibition curve with a large enough effect; inconclusive means small, poorly fitted or top-dose-only effect; inactive means no such curve, though single readings can be large or run the other way.

Experiment: qHTS to identify inhibitors of the type 1 interferon - major histocompatibility complex class I in skeletal muscle: Secondary screen by immunofluorescence; further: nearly all actives have a fitted effect of over 70% in size;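 on activity change, negative = inhibition: digitonin at 100 µM served as the cytotoxic control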
Conditions: C25cl48 myoblasts, IFN-b induced HLA-ABC immunofluorescence, 24 h; series mostly up to 49.8 µM; activity change, negative = inhibition: at the top concentration
Outline: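 HLA-ABC immunofluorescence, with nuclear and cell-body stains, was quantified by laser scanning cytometry. Read-out followed 24 h of IFN-beta (4.0 ng/ml) stimulation of C25cl48 human myoblasts with compounds titrated 1:3 over 11 points from 50 uM, with ruxolitinib as inhibitor control.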
On the % scale 0 is the no-effect control and ±100 the full control effect; potency means the concentration at half of the fitted maximal effect.

Compound | Potency | activity change, negative = inhibition
CNC(=O)c1nn(C)c2c1C(C)(C)Cc1cnc(Nc3ccc(N4CCN(C)CC4)cc3)nc1-2 | 5.76 µM (active) | –
Cc1c[nH]c2nc(Nc3ccc(N4CCN(C)CC4)c(F)c3)nc(-c3cccc(CC#N)c3)c12 | 1.62 µM (active) | –
CC[C@]1(O)C[C@H]2CN(CCc3c([nH]c4ccccc34)[C@@](C(=O)OC)(c3cc4c(cc3OC)N(C=O)[C@H]3[C@@](O)(C(=O)OC)[C@H](OC(C)=O)[C@]5(CC)C=CCN6CC[C@]43[C@@H]65)C2)C1 | – | 3.61% (inactive)
CCc1c(O)cc(O)c(C(=O)c2ccc(OCCN3CCOCC3)c(OC)c2)c1CC(=O)N(CCOC)CCOC | 0.814 µM (active) | –
COc1nnc2ccc(N3CCC(c4ccc(OCCN5CCN(C)C(=O)[C@H]5C)cc4)CC3)nn12 | 0.0145 µM (active) | –
CC(/C=C/C(=O)NO)=C\[C@@H](C)C(=O)c1ccc(N(C)C)cc1 | 0.204 µM (active) | –
O=C1Nc2ccccc2C1(c1ccc(O)cc1)c1ccc(O)cc1 | – | 0.682% (inactive)
O=C1NCCc2[nH]c(-c3ccncc3)cc21 | 2.57 µM (active) | –
N#CCNC(=O)c1ccc(-c2ccnc(Nc3ccc(N4CCOCC4)cc3)n2)cc1 | 1.62 µM (active) | –
Cc1[nH]c2ccccc2c1CCNCc1ccc(/C=C/C(=O)NO)cc1 | 0.0229 µM (active) | –
CNC(=O)c1cc(Oc2ccc(NC(=O)Nc3cc(C(C)(C)C)nn3-c3ccc4ncccc4c3)c(F)c2)ccn1 | 1.82 µM (active) | –
CN(C)Cc1c(C(=O)NCCOc2ccc(C(=O)NO)cc2)oc2ccccc12 | 0.162 µM (active) | –
CC[C@@]1(O)C(=O)OCc2c1cc1n(c2=O)Cc2c-1nc1ccccc1c2/C=N/OC(C)(C)C | 3.24 µM (active) | –
